# Source: PubChem BioAssay AID624351 (Southern Research Specialized Biocontainment Screening …, 2012)
# The campaign covered roughly 2,400 compounds. About 1,400 (58%) were called active.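 How the source made its calls: active means inhibition of 30% or more at any tested dose; inconclusive means primary hits over the limit that were never retested; inactive means the rest.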 So high a share suggests a set chosen from earlier hits. The list shows a part of the results.
# Experiment: coupled detection enzyme interference, dose response, artefact control for MgcRacGAP inhibitor project, biochemical, coupled enzyme counter-screen (AID 624351);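 further: signal is the ADP detection kit reading of free GDP without any GAP enzyme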
# Details: ADP Hunter coupled enzyme counter-screen, fluorescence, no MgcRacGAP; series mostly up to 80 µM
row,SMILES,IC50
1,COc1ccc(Br)cc1CN1CCN(C(=O)c2ccc(F)cc2)CC1,inactive
2,CCOCCCNC(=O)CN1CCN(c2ccc(F)cc2)CC1,inactive
3,CC1=NOC(=O)/C1=C\c1ccc(-c2ccc(Cl)c(C(=O)O)c2)o1,inactive
4,N#C/C(=C/c1ccc(O)c(O)c1)C(=O)NCc1ccc(Cl)cc1,36.5 µM (active)
5,CS(=O)(=O)N1CCN(C2C3CC4CC(C3)CC2C4)CC1 (stereo not given),inactive
6,COc1cc(/C=N/Nc2ncc(C(F)(F)F)cc2Cl)cc(OC)c1O,inactive
7,O=[N+]([O-])c1ccc(Sc2cccc3cccnc23)c([N+](=O)[O-])c1,inactive
8,Oc1ccc(N2CCN(C(=S)NCCc3ccccc3)CC2)cc1,32.2 µM (active)
9,Cc1ccc(NC(=O)CCC(=O)N/N=C/c2ccc(O)cc2O)cc1,61.8 µM (active)
10,Nc1ccc(N2CCN(c3cccc(Cl)c3)CC2)cc1,18.6 µM (active)
11,Cc1ccc(CN2CCN(CC3CC4C=CC3C4)CC2)cc1 (stereo not given),inactive
12,Cc1[nH]c2ccccc2c1N=Nc1c(C)n(C)n(-c2ccccc2)c1=O,40.2 µM (active)
13,OC1CCN(C(=S)Nc2ccc(Nc3ccccc3)cc2)CC1,36.5 µM (active)
14,CN(c1ccccc1)c1ccc(/C=C/[N+](=O)[O-])cc1,inactive
15,COc1cc(/C=N/NC(=O)c2ccoc2C)ccc1O,32.2 µM (active)
16,Cc1nnc(N=c2ssnc2Cl)o1,inactive
17,Cc1ccc(NC(=O)NC(=O)CN2CCN(c3ccc(O)cc3)CC2)c(C)c1,63.4 µM (active)
18,Oc1ccc(N2CCN(C(c3cccs3)c3nnnn3CCc3ccccc3)CC2)cc1 (stereo not given),45.2 µM (active)
19,CC(CCN1CCN(CCO)CC1)c1ccccc1 (stereo not given),inactive
20,Nc1ccc2nc(CCCCc3nc4ccccc4[nH]3)[nH]c2c1,59.4 µM (active)
21,CCOc1cc(/C=N/n2cnnc2)ccc1O,34 µM (active)
22,N#CC1=C(S)N(c2ccc(F)cc2)C(c2ccco2)NC1=O (stereo not given),inactive

row,SMILES,IC50
1,Cc1nc2ncccn2c1-c1csc(Nc2ccc(O)cc2)n1,11.1 µM (active)
2,COc1cccc(CN2CCC(C(=O)N3CCC(C)CC3)CC2)c1,inactive
3,S=C(NCc1ccco1)NCc1ccco1,inactive
4,Cc1c(O)ccc(/C(Cc2ccc3ccccc3n2)=N\O)c1O,76.5 µM (active)
5,O=C(O)c1cccc(-n2sc3ccccc3c2=O)c1,inactive
6,O=C(CNc1ccc(Oc2ccccc2)cc1)N1CCOCC1,inactive
7,O=C(O)c1cccc(N2C(=O)/C(=C/c3ccc(SCc4ccc(Cl)cc4)o3)SC2=S)c1,inactive
8,CCOC(=O)/C(C#N)=C1\C(=O)N(Cc2ccccc2)c2ccccc21,inactive
9,CCN1CCN(CC(=O)N/N=C/c2cc(Br)cs2)CC1,inactive
10,COc1ccc(NC2CCCN(C(=O)C3(C)CCCCC3)C2)cc1 (stereo not given),67.2 µM (active)
11,O=C1C=CC(=Nc2ccc3c(c2)Cc2ccccc2-3)O1,inactive
12,COc1cc(/C=C2\SC(=S)N(NC(=O)c3cccc(O)c3)C2=O)ccc1O,67.5 µM (active)
13,Cc1cc(OCCCCCN2CCCC2)ccc1Cl,inactive
14,CCN(CC)CCC(=O)N1C/C(=C/c2ccccc2)C(=O)/C(=C\c2ccccc2)C1,inactive
15,Cc1ccc2nc(/N=C(\N)NC(=O)N3c4ccccc4Sc4ccccc43)nc(C)c2c1,inactive
16,Oc1ccc(-c2csc(-c3cccnc3)n2)c(O)c1,43.4 µM (active)
17,Nc1nc(N)c2[nH]c(=S)[nH]c2n1,inactive
18,Clc1ccccc1CNCc1ccc2c(c1)OCO2,inactive
19,CCCCN(C)C(=O)C1CCN(Cc2cccc(OCc3ccccc3)c2)CC1,inactive
20,Oc1ccc(/C=N/Nc2ccc(C(F)(F)F)cn2)c(O)c1,34.8 µM (active)
21,CCC(c1nnnn1Cc1ccccc1)N1CCN(c2ccc(OC)cc2)CC1 (stereo not given),inactive
22,CN(C)c1cc2c3ccccc3n(C)c2cc1N,13.4 µM (active)

row,SMILES,IC50
1,CCOC(=O)c1c(C)[nH]sc1=S,44.3 µM (active)
2,CC(=O)Nc1ccc2sn(-c3ccccc3)c(=O)c2c1,inactive
3,O=C1CC(SC(=S)C2CCCC2=O)C(=O)N1 (stereo not given),inactive
4,COc1cccc2cc(C(=O)Oc3ccc(NC(C)=O)cc3)c(=O)oc12,inactive
5,CN(C)S(=O)(=O)c1cccc(NC(=O)CNCC2CCCCC2)c1,inactive
6,COc1cc(/C=N/NC(=O)c2cccc(NC(=O)c3ccccc3C)c2)ccc1O,34.4 µM (active)
7,COC(=O)C1CCN(C(=O)COC(=O)/C=C/c2ccc(O)c(OC)c2)CC1,44 µM (active)
8,O=C(N/N=C/c1ccc(O)cc1)Nc1cccc2nsnc12,61.4 µM (active)
9,CCCN(CCC)CCCNC(=S)Nc1ccc2nc(N3CCCC3)cc(C)c2c1,inactive
10,COc1cc2c(cc1N)-c1ccc(N)cc1C2=O,16.5 µM (active)
11,Nc1ccc(N=Nc2ccc(O)cc2)c(N)n1,10.2 µM (active)
12,COc1cc(C=NNC(=O)c2ccccc2-n2cccc2)ccc1O,36.4 µM (active)
13,CCOc1cc(/C=N/NC(=O)C2CCCC2)ccc1O,51.3 µM (active)
14,COC(=O)C1=C(C)N(Cc2ccco2)C(=O)C1,inactive
15,CC1(C)CC(=O)C(C=Nc2ccc(N)cc2)=C(O)C1,82.4 µM (active)
16,CCOc1ccc(CN2CCN(Cc3c[nH]c4ccccc34)CC2)cc1,inactive
17,Brc1cccc(OCCN2CCOCC2)c1,inactive
18,O=C(CN1CCN(Cc2ccccc2)CC1)NC(c1ccccc1)c1ccccc1,inactive
19,CCN1CCN(CC(=O)Nc2cc(C(F)(F)F)ccc2OCCOC)CC1,inactive
20,O=c1[nH]c2ccccc2n2c(=S)[nH]nc12,78.8 µM (active)
21,O=[N+]([O-])c1ccc(Oc2cccc3cccnc23)c([N+](=O)[O-])c1,inactive
